SMILES strings stand for the structures. ± gives the uncertainty stated by the source.

This assay relates to FLX1. Nature of the assay: cell viability z-score within plate (CellTiter-Glo), mean of 3 biological replicates; higher = higher viability relative to plate (less growth inhibition). The settings on record: 2 µM; time (hr): 120. As for the experimental part: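 FLX1 fibrolamellar carcinoma cells (DNAJB1-PRKACA fusion), 600 cells/well in 384-well plates, treated with a Selleck kinase inhibitor library (L1200) at 2 uM for 5 days (120 hr); viability by CellTiter-Glo. A z-score was computed within each plate and averaged over three biological replicates.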
On the technique in general: In ATP-based viability assays light output follows the ATP content of the culture.
Consider `C[C@@H]1CN(CC(=O)Nc2ccc3c(c2)Cc2cccc(-c4cc(=O)cc(N5CCOCC5)o4)c2S3)C[C@H](C)O1`, for which the “cell viability z-score within plate” value turned out to be 0.915 ± 0.16.
The figure for `CC[C@@H]1C(=O)N(C)c2cnc(Nc3ccc(C(=O)N[C@H]4CC[C@H](N5CCN(CC6CC6)CC5)CC4)cc3OC)nc2N1C(C)C` [Volasertib (BI 6727)] is -0.186 ± 0.53; for `C[C@H](Nc1ncnc2nc[nH]c12)c1cc2cccc(Cl)c2c(=O)n1-c1ccccc1` [Duvelisib (IPI-145, INK1197)] it is 0.585 ± 0.95; for `O=C(Nc1ccc(OC(F)(F)F)cc1)c1sccc1NCc1ccnc2ccccc12` it is 0.792 ± 0.22.
On to `COc1cc2c(c(OC)c1OC)-c1c(cc3c(c1OC)OCO3)CC(C)C(C)C2` (centres undefined) [Schisandrin B (Sch B)], for which the “cell viability z-score within plate” value came to 0.407 ± 0.2.
For the molecule `CO[C@@H](C(=O)N1Cc2[nH]nc(NC(=O)c3ccc(N4CCN(C)CC4)cc3)c2C1)c1ccccc1`, the “cell viability z-score within plate” value was 0.348 ± 0.073.
Under `CNC(=O)c1cc(Oc2ccc(NC(=O)Nc3ccc(Cl)c(C(F)(F)F)c3)cc2)ccn1` [Sorafenib] stands -1.7 ± 1.3; under `C=CCc1ccc(O)c(-c2ccc(O)c(CC=C)c2)c1` [Honokiol], 0.237 ± 0.16.
Under `CN(C[C@@H]1COCCO1)S(=O)(=O)Nc1ccc2ccc3ncc(-c4cnn(C)c4)cc3c(=O)c2c1` stands -0.122 ± 0.42; under `Cc1c(F)cc(C(=O)NC2CC2)cc1-c1ccc(C(=O)NCC(C)(C)C)cn1`, -0.342 ± 0.51; under `CC(=O)Nc1cccc(-n2c(=O)n(C3CC3)c(=O)c3c(Nc4ccc(I)cc4F)n(C)c(=O)c(C)c32)c1`, 0.929 ± 0.43.
`NC1(c2ccc(-c3nc4ccn5c(=O)[nH]nc5c4cc3-c3ccccc3)cc2)CCC1`: the “cell viability z-score within plate” value was -0.0746 ± 0.54.
Under `O=C(c1ccc(/C=C/c2n[nH]c3ccccc23)cc1)N1CCNCC1` stands 0.449 ± 0.26; under `O=C1Nc2ccccc2/C1=C1/Nc2ccccc2C1=O` [Indirubin], 1.02 ± 0.66; under `O=S(=O)(NCCNC/C=C/c1ccc(Br)cc1)c1cccc2cnccc12`, -2.86 ± 1.5.
Under `Clc1ccc(C2(c3ccc(-c4cn[nH]c4)cc3)CCNCC2)cc1` stands 0.815 ± 0.24.
With `COc1ccc(-c2ccc3c(N4CCOCC4)nc(N4C[C@@H](C)O[C@@H](C)C4)nc3n2)cc1CO`, the “cell viability z-score within plate” value came out at 0.495 ± 0.19.
Under `Cc1cc(C)c(/C=C2\C(=O)Nc3ccccc32)[nH]1` [Semaxanib (SU5416)] stands -1.17 ± 0.77; under `NCC(=O)Nc1ccc(-n2nc(C(F)(F)F)cc2-c2ccc3c(ccc4ccccc43)c2)cc1`, 0.225 ± 0.2; under `N#C/C(=C\c1ccc(O)c(O)c1)C(=O)NCc1ccccc1` [AG-490 (Tyrphostin B42)], -0.668 ± 1.4.
For `Cn1cc(C2=C(c3ccc(Cl)cc3Cl)C(=O)NC2=O)c2ccccc21`, the “cell viability z-score within plate” value was -1.2 ± 0.71.
Under `CO[C@H]1C[C@@H]2CC[C@@H](C)[C@@](O)(O2)C(=O)C(=O)N2CCCC[C@H]2C(=O)O[C@H]([C@H](C)C[C@@H]2CC[C@@H](OCCO)[C@H](OC)C2)CC(=O)[C@H](C)/C=C(\C)[C@@H](O)[C@@H](OC)C(=O)[C@H](C)C[C@H](C)/C=C/C=C/C=C/1C` [Everolimus (RAD001)] stands -0.497 ± 1.1; under `Nc1cc(C(F)(F)F)c(-c2cc(N3CCOCC3)nc(N3CCOCC3)n2)cn1` [Buparlisib (BKM120, NVP-BKM120)], -0.0175 ± 0.38.
For the molecule `CSc1cccc(Nc2ncc3cc(-c4c(Cl)cccc4Cl)c(=O)n(C)c3n2)c1`, the “cell viability z-score within plate” value turned out to be 0.169 ± 0.22.
Under `CCS(=O)(=O)c1cccc(-c2cc(C(=O)NC3CCN(C)CC3)c(C)c3[nH]c4ncc(C)cc4c23)c1` stands 0.278 ± 0.45.
The figure for `O=C(O)[C@]1(Cc2cccc(Nc3nccs3)n2)CC[C@@H](Oc2cccc(Cl)c2F)CC1` is -1.08 ± 1; for `COc1cc(F)c(F)c(Nc2ccc(I)cc2F)c1NS(=O)(=O)C1(C[C@H](O)CO)CC1` [Refametinib (RDEA119, Bay 86-9766)] it is -1.34 ± 1.7.
The figure for `CN1CCN(c2ccc(Nc3cc(-c4cccc(-n5ccc6cc(C7CC7)cc(F)c6c5=O)c4CO)cn(C)c3=O)nc2)CC1` is -0.244 ± 0.38; for `Cc1ccc(-n2nc(C(C)(C)C)cc2NC(=O)Nc2ccc(OCCN3CCOCC3)c3ccccc23)cc1` [Doramapimod (BIRB 796)] it is 0.479 ± 0.82.
For `Oc1c2ccccc2c2c3c(cccc13)N=N2`, the “cell viability z-score within plate” value was found to be 0.48 ± 0.65.
The figure for `C[C@@H](NC(=O)c1ncnc(N)c1Cl)c1ncc(C(=O)Nc2cc(C(F)(F)F)c(Cl)cn2)s1` is 0.647 ± 0.28.
The figure for `COc1ccc(COc2cc3oc(=O)c4cc(C(C)O)ccc4c3cc2OC)cc1` (centres undefined) [Palomid 529 (P529)] is 0.0682 ± 0.42.
Under `C[C@@H](N)[C@H]1CC[C@H](C(=O)Nc2ccncc2)CC1` stands 0.0727 ± 0.19.
For the molecule `N#CC1(c2ccc(NC(=O)c3cccnc3NCc3ccncc3)cc2)CCCC1` [Apatinib], the “cell viability z-score within plate” value was 0.121 ± 0.33.
